Shown are actives, neighbours in structure and some others; about 5.8% of the full set was active somewhere.
KB-3-1 cytotox: kills parental KB-3-1 adenocarcinoma cells; KB-3-1 viability, CellTiter-Glo ATP luminescence, 72 h; Potency, µM (doses to about 46.1 µM), most hits filed as cytotoxic; 400,000 tested, 1.4% active; AID 1347075; also: nearly all actives have a fitted effect of over 60% in size
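Cytotoxicity measured as CellTiter-Glo luminescence after 72 h at 37 C. Compound titrations were pinned onto drug-naive KB-3-1 parental adenocarcinoma cells grown in DMEM with 10% FBS, and normalized data fitted to concentration-response curves.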
PINK1 expr mod: changes PINK1 expression. PINK1 immunofluorescence, high-content cytometry, 24 h. Potency, µM (top dose mostly 76.6 µM), most hits filed as activators. 410,000 tested, 0.2% active. AID 624263; active = well fitted activation curve with a large enough effect; inconclusive = small, poorly fitted or top-dose-only effect; cell line not stated here; also: nearly all actives have a fitted effect of over 65% in size
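Readout is PINK1 immunofluorescence, quantified alongside mitochondrial, cell and nuclear markers by laser-scanning microplate cytometry. Cells from a stable line were exposed to compound titrations (5 concentrations) for 24 hours, with CCCP controls.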
KB-V1 cytotox: kills drug-selected multidrug resistant KB-V1 cells; KB-V1 MDR cells viability, CellTiter-Glo, 72 h; Potency, µM (top dose mostly 46.1 µM), usual class: cytotoxic; 400,000 tested, 3.4% active; AID 1347076; also: nearly all actives have a fitted effect of over 60% in size
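Luminescent ATP read-out (CellTiter-Glo, 10 min) measures survival of drug-selected KB-V1 MDR cells after 72 h, 37 degrees C compound exposure. Medium: phenol-red-free DMEM, 10% FBS. Values from fitted concentration-response curves.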
SW480 rereplic: inducers of DNA re-replication in SW480 colon cancer cells | SW480 DNA re-replication, Hoechst DNA content imaging, 48 h | Potency, µM (series often up to 46.1 µM), hits mostly activators | 340,000 tested, 1.8% active; also: nearly all actives have a fitted effect of over 55% in size
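Readout is total intensity of Hoechst-stained nuclei, excited at 405 nm and collected at 500-530 nm. Compound treatment lasted 48 hr at 37 C in 5% CO2 before staining.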
12-LOX inh: inhibitors of human 12S-lipoxygenase ALOX12 | P18054 | purified 12hLO, xylenol orange hydroperoxide absorbance | Potency, µM (highest dose often 108 µM), most hits filed as inhibitors | 580,000 tested, 1.1% active
Target sequence (P18054 whole entry, looked up): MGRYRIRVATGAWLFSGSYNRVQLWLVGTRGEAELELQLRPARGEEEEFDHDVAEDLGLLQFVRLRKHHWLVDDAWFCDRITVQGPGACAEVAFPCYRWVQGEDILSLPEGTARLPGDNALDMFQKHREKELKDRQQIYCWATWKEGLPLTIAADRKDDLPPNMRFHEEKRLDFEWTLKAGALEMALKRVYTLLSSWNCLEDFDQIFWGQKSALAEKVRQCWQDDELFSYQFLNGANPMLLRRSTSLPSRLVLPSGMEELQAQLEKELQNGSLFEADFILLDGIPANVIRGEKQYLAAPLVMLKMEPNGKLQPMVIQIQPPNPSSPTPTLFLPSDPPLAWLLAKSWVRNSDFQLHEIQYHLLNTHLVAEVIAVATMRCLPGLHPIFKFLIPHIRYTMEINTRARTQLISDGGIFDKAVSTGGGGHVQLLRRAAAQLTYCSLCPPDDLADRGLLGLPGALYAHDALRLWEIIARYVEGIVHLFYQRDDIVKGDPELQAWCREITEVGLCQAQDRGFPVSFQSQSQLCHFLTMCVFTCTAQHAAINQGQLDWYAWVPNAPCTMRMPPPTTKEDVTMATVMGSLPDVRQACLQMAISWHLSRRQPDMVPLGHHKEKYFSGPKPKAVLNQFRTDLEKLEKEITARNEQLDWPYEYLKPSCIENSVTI
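Hydroperoxide product was detected by ferrous iron/xylenol orange as the 573 to 405 nm absorbance ratio. Arachidonic acid at 40 uM (final) was turned over for 30 min at room temperature by 150 nM human 12hLO, pH 7.0 Hepes buffer, after 15 min compound preincubation.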
MCF10A rereplic: DNA re-replication induction in MCF 10a cells. MCF 10A DNA re-replication, Hoechst nuclear intensity, 48 h. Potency, µM (titrated, usually from 46.1 µM), actives largely listed as activators. 350,000 tested, 2.9% active. AID 624296; also: nearly all actives have a fitted effect of over 50% in size
Hits are given with their value; i = inactive; ? = inconclusive; nt = no result given; [ ] = another dose, or the depositor's remark. Unless noted, calls follow the shape of the dose curve; as a rule, active = well fitted curve in the direction sought with a large enough effect; inconclusive = small, poorly fitted or top-dose-only effect, or another doubt; inactive = no such curve, though single readings can be large; an effect the other way counts as inactive or inconclusive.

SMILES	KB-3-1 cytotox	PINK1 expr mod	KB-V1 cytotox	SW480 rereplic	12-LOX inh	MCF10A rereplic
CCCCc1c(-c2ccccc2OC)ncn1Cc1c(F)cccc1F	nt	nt	nt	nt	i	nt
Cc1ccc2nc(-c3cccnc3)cc(C(=O)Nc3ccccc3[N+](=O)[O-])c2c1	nt	i	nt	?	?	15µM
COc1ccc2c(c1)CCc1sc(NC(=O)c3ccco3)nc1-2	i	i	i	i	nt	i
O=C(c1ccc(Cl)cc1)C1CCN(C(=O)NC2CCCCC2)CC1	i	i	2.3µM	i	i	i
O=C1c2ccccc2NC(c2ccc(Br)s2)N1O (configuration not stated)	?	i	?	i	i	23.1µM
O=C(Nc1ccncc1)c1ccc(Cl)c(S(=O)(=O)N2CCCCC2)c1	?	i	?	i	nt	13µM
CCOc1cc2cc(C(=O)c3ccccc3O)cnc2cc1OC	nt	nt	nt	nt	8.9µM	nt
CCS(=O)(=O)c1c([N+](=O)[O-])ncn1C	i	i	i	?	i	12µM
OCCNc1nc(N2CCN(Cc3ccccc3)CC2)nc2ccccc12	i	i	20.6µM	i	i	i
CCC(C)NC(=O)CSC1=Nc2ccccc2C2=NC(c3ccccc3)C(=O)N12 (configuration not stated)	i	i	16.4µM	i	?	i
CCC(=O)N1CCN(c2nc3c(s2)CC(C(=O)Nc2ccc(OC)c(F)c2)CC3)CC1 (configuration not stated)	nt	nt	nt	nt	25µM	nt
CCn1cc(-c2ccccc2)cc1C(=O)O	nt	nt	nt	nt	i	nt
N/C(COc1cccc2ccccc12)=N\O	nt	nt	nt	nt	i	nt
CCOC(=O)c1sc2nc(CC(=O)OC)nc(NCC(=O)OC)c2c1C	i	i	i	i	i	i
CCOC(=O)C1CCCN(Cc2cc(Br)ccc2OC)C1 (configuration not stated)	i	i	i	i	i	i
CCOC(=O)c1sc2nc(CC(=O)OC)nc(NCc3ccco3)c2c1C	i	i	3.26µM	i	i	i
CCCCCCc1cc2cc(S(=O)(=O)c3ccc(F)cc3)c(=O)oc2cc1O	i	39.8µM	?	4.61µM	?	2.31µM
COc1ccc(C(CNC(=O)Cc2ccc(-c3ccccc3)cc2)N(C)C)cc1 (configuration not stated)	i	i	i	18.4µM	i	?
Cn1cnc([N+](=O)[O-])c1Oc1cccc2ccccc12	21µM	i	?	?	i	21µM
CC(C)=CC(=O)OCC(=O)Nc1ccc(Cl)cn1	i	i	?	i	i	i
CC(C)[Si]1(C(C)C)OCC2OC(n3cnc4c(N)ncnc43)C(N)C2O[Si](C(C)C)(C(C)C)O1 (configuration not stated)	i	i	i	?	i	13µM
Cc1cccc(N2CCN(C(=O)c3ccc4c(c3)c(C)c(C)n4C)CC2)c1C	i	i	i	nt	i	nt
CS(=O)(=O)c1cc(C(=O)NCCc2cccs2)ccc1Cl	nt	nt	nt	nt	i	nt
CCOc1cccc2cc(-c3csc(Nc4cccc(C(F)(F)F)c4)n3)c(=O)oc12	nt	nt	nt	nt	i	nt
Cc1cccn2c(=O)c(/C=C(\C#N)C(=O)NC3CCS(=O)(=O)C3)c(N3CCC(C)CC3)nc12 (configuration not stated)	i	i	i	8.2µM	i	5.8µM
SMILES	KB-3-1 cytotox	PINK1 expr mod	KB-V1 cytotox	SW480 rereplic	12-LOX inh	MCF10A rereplic
Cc1ccc2cc3c(NC(=O)c4ccco4)nn(C)c3nc2c1	?	i	?	?	i	18µM
O=c1cc(-c2ccccc2)[nH]c2nc3ccccc3n12	?	i	?	10µM	i	6.5µM
O=C(O)c1ccc(/C=N/NC(=O)C2CC2(c2ccccc2)c2ccccc2)cc1 (configuration not stated)	nt	nt	nt	nt	i	nt
COc1ccc(CN(C(=O)c2cc(=O)c3ccc(C)cc3o2)C2CCS(=O)(=O)C2)cc1 (configuration not stated)	nt	nt	nt	nt	i	nt
O=C(O)COc1ccc(/C=C/C(=O)c2ccc(C3CCCCC3)cc2)cc1	i	i	i	?	i	?
CCN(CC)CCn1c(NCc2nc3ccccc3n2Cc2ccccc2)nc2ccccc21	i	i	i	?	i	23µM
COc1ccccc1-c1cc(C(F)(F)F)nc(NCc2cccs2)n1	i	i	21µM	i	i	?
Cc1ccc(S(=O)(=O)N2CCN(Cc3coc(-c4cccs4)n3)CC2)cc1	nt	nt	nt	nt	i	nt
NC(=O)c1c(NC(=O)CSc2nc3c(c(C(F)(F)F)n2)CCc2ccccc2-3)sc2c1CCCC2	i	i	i	i	i	i
CC(C(=O)Nc1ccc2[nH]c(=O)[nH]c2c1)N(C)Cc1c(F)cccc1Cl (configuration not stated)	nt	nt	nt	nt	i	nt
COc1ccccc1C(=O)N1CCC(c2nc3ccccc3o2)CC1	nt	nt	nt	nt	i	nt
COc1ccc(OC)c(S(=O)(=O)Nc2ccc(Oc3ccccc3)cc2)c1	i	i	21µM	i	i	?
N=c1ccn(Cc2ccc(Cl)cc2Cl)cc1	6.5µM	?	i	i	i	i
O=C(COc1ccccc1)N1CCC2(CC1)NC(=O)N(c1cccc(F)c1)N2	nt	nt	nt	nt	2.8µM	nt
CN1c2cc(C(=O)NCc3ccc(F)cc3F)ccc2C(=O)N2CCCCC21 (configuration not stated)	nt	nt	nt	nt	i	nt
CCCCCCn1c(=O)c(Cc2ccccc2)c(O)c2ccccc21	i	i	i	i	i	i
CC(C)(C)NC(=O)NC(=O)Cn1ccsc1=N	i	i	?	i	i	i
CC(=O)Nc1cccc(-c2ccnc3c2CC(C)(C(=O)Nc2ccccc2)O3)c1 (configuration not stated)	i	i	i	nt	i	nt
COc1ccc(C)cc1NC(=O)CNC(c1ccccc1)c1ccccc1	i	i	i	i	i	?
COc1ccc(/C=C2\C(=O)NCC(=O)N2Cc2ccccc2)cc1	?	i	?	16.4µM	i	?
COc1ccc(C(=O)Nc2ccc(Oc3ncnc4sc(-c5ccccc5)cc34)cc2)cc1OC	i	i	i	nt	i	3.3µM
Cc1oncc1-c1csc(-c2ccccc2Cl)n1	?	i	13µM	i[1.84 µM]	i	i

Source: PubChem BioAssay
